Screens deposited in PubChem by several laboratories.
Sampled rows, rich in hits. Any-hit rate of the full collection: about 5.4%.
Granule exo inh – LAMP-1 surface exposure blockers, TALL-104 cells – cell-based, flow cytometry, MLPCN library, primary screen | 0.66% of 360,000 active | inhibition, % at 10 µM | TALL-104 LAMP-1 surface exposure; cells stimulated with thapsigargin and PMA | AID 651702, 2012;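 active means inhibition above about 55%, limit read from the data; inconclusive means no clear call, values can overlap the other calls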
GASC-1 inh – inhibitors of GASC-1 histone demethylase, primary screen, biochemical, fluorescence, DELFIA europium. Lysine-specific demethylase 4C (Homo sapiens), Q9H3R0. GST-JMJD2C(1-420) H3K9me3 demethylation. inhibition, % at 2.35 µM. 0.069% of 330,000 active;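 active means more than half of a compound's replicate wells show inhibition beyond 50%, single wells judged on their own value; inconclusive means some, but no more than half, of replicates pass 50% inhibition; inactive means no replicate passes 50% inhibition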;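 further: signal counts dimethyl H3K9 product captured on neutravidin plate; 0% = median of DMSO wells and 100% = 0.3 times that DMSO median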
Target sequence (Q9H3R0 1-420 limits assumed): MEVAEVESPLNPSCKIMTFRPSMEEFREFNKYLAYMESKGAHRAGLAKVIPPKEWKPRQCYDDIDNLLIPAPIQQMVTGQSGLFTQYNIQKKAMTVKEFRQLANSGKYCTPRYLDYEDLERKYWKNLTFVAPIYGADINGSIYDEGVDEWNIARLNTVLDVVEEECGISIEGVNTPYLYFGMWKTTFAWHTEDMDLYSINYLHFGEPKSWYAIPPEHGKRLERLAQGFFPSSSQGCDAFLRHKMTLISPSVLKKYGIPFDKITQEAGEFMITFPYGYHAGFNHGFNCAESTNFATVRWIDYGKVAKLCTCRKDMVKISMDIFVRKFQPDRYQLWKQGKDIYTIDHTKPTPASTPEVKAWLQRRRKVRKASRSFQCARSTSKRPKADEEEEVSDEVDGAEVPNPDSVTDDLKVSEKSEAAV
ALR inh – inhibitors of human ALR sulfhydryl oxidase, primary screen, biochemical, H2O2 detection, HRP-luminol luminescence, single point; FAD-linked sulfhydryl oxidase ALR (Homo sapiens), P55789; purified ALR, DTT oxidation; inhibition, % (no concentration beside the values); 3.8% of 290,000 active;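 active means mean replicate inhibition above about 79%, with every replicate also reaching it, limit read from the data; inconclusive means only one of the two criteria met; inactive means mean below limit and not every replicate reaching it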
Target sequence (P55789 whole entry, looked up): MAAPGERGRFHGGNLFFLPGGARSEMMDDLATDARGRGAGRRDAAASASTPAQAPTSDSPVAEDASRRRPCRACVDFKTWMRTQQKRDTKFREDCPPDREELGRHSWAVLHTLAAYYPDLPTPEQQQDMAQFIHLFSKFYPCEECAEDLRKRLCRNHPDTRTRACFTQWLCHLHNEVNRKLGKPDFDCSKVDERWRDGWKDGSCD
SMARCA2 activ – SMARCA2 (BRM) function activators, primary screen, cell-based, luminescence, high throughput | MG213 cells, MMTV-luciferase reporter, dexamethasone, overnight | 1% of 370,000 active | AID 652017, 2013 | activation, % at 9.1 µM; in the data active means activation above about 7.8%;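 further: 0% = vehicle wells and 100% = reference activator wells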
beta cell repl – inducers of MIN6 beta-cell proliferation, primary screen, ATP luminescence, uHTS; 0.29% of 330,000 active; AID 2380, 2010; MIN6 cells proliferation, ATPlite luminescence, 48 h; cells starved in 0.2% serum; 100% = growth in 10% serum; proliferation, % at 10 µM;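 active means compounds whose signal lies at least 3.5 SD above the mean of all wells on their plate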;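 further: 0% = DMSO-treated cells in low-serum medium and 100% = 10% serum control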
M18AAP inhibitor – PfM18AAP inhibitors, malaria aminopeptidase, primary screen, biochemical, QFRET, recombinant enzyme; H-Glu-NHMec fluorogenic cleavage; 1.2% of 290,000 active; M18 aspartyl aminopeptidase (Plasmodium falciparum 3D7); inhibition, % at 7.35 µM;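 active means inhibition above the campaign mean inhibition over all tested compounds plus 3 SD, cut at about 28% in these data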;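 further: 0% = plate median of test compound wells and 100% = 2 mM ZnCl2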
* marks the source's active call; other numbers are inactive results; ? = inconclusive; . = not tested or not shown; ! = not active in a repeat.

SMILES | Granule exo inh | GASC-1 inh | ALR inh | SMARCA2 activ | beta cell repl | M18AAP inhibitor
CCCCc1ccc(NC(=O)C2CCCC2)cc1 | 0.2 | 16.2 | 8.8 | 7.8* | 0.1 | .
C[C@@H]1COc2cc(Br)ccc2S(=O)(=O)N1Cc1cn(Cc2ccc(C(F)(F)F)cc2)nn1 | . | . | . | 2.2 | . | .
O=C(O)c1cc(-c2ccco2)nc2ccc(Br)cc12 | 2.0 | -13.2 | 98.1* | -4.8 | -2.7 | -5.3
CCN(CC)c1ccc(C2CC(=O)Nc3cc(OC)c(OC)cc32)cc1 (configuration not stated) | 0.4 | 0.0 | 98.4* | -1.8 | 1.8 | 1.2
COc1ccccc1NC(=O)N(C)C[C@H]1OCc2cn(nn2)CCCC(=O)N([C@H](C)CO)C[C@@H]1C | . | . | . | -2.8 | . | .
CCc1ccc(-c2nc(CS(=O)CC(=O)NCc3cccnc3)c(C)o2)cc1 (configuration not stated) | 0.4 | -14.2 | 99.0* | -2.2 | -1.7 | -8.9
CN1C(=O)C(O)(CC(=O)/C=C/C=C/c2ccccc2)c2ccccc21 (configuration not stated) | -3.7 | -1.8 | 89.5* | 1.1 | 0.0 | -2.6
COC(=O)[C@]12C[C@H](CC(=O)N3CCCCC3)C(=O)N(Cc3cccc4ccccc34)C1=C[C@H](COCc1ccccc1)O[C@@H]2C | . | . | . | -2.5 | . | .
CCOC(=O)N1CCN(C(=O)C[C@H]2C(=O)N(CCCOC)C3=CCCCC[C@]32C(=O)OC)CC1 | . | . | . | -4.0 | . | .
Cn1c(SCc2cccnc2)nc2c(c1=O)SCC2 | -3.9 | -3.3 | 99.0* | -2.4 | 0.2 | 3.9
Nc1ccc(N=Nc2ccc(N)cc2)cc1 | 2.1 | -5.6 | 98.2* | -5.2 | -2.7 | 5.7
O=S(=O)(c1ccc(F)cc1)N1CCN=C1SCc1cccnc1 | 2.1 | -5.9 | 98.0* | -2.4 | 5.4 | -6.4
Cc1c(Cc2ccccc2)c(=O)oc2cc(OCc3nn[nH]n3)ccc12 | -0.7 | -6.0 | 97.6* | 0.9 | -0.4 | 2.5
CCN1CCCc2cc(CN(CCN3CCOCC3)C(=S)Nc3ccc(C)cc3)ccc21 | -3.4 | -4.7 | 99.0* | 0.1 | -1.4 | 14.0
S=C(NN=C1CCCCC1=NNC(=S)N1CCOCC1)N1CCOCC1 | . | . | . | -0.5 | . | .
O=C(NNc1nc2c(F)cccc2s1)c1cc(=O)c2ccccc2o1 | 0.6 | 1.4 | . | 7.2 | -2.0 | 30.4*
O=C(O)c1ccc(N2CCCCC2)cc1 | -1.2 | -16.4 | -3.7 | -1.6 | 2.4 | 11.2
COc1cc(OC)c(NC(C)C(=O)N2CCCC2)cc1Cl (configuration not stated) | 1.8 | -0.1 | 78.9* | -6.2 | 1.1 | -1.0
Fc1ccc(CSc2ccc(-c3ccco3)nn2)cc1 | -3.6 | -4.8 | 97.8* | -2.1 | -2.4 | -2.6
COc1cc(/C=N/N=C/c2c[nH]c(=O)c(C#N)c2Nc2ccccc2)ccc1O | . | ? | 78.4* | . | -2.7 | -5.4
Cc1nnc2sc(SCc3cccc(Cl)c3)nn2c1=O | -2.2 | 1.6 | 100.1* | 2.1 | -1.9 | 7.6
Nc1nc2ccc(O)cc2s1 | 0.5 | 9.3 | 99.2* | -0.6 | -0.8 | -7.3
COC(=O)c1cc2c(c3c4cc(F)ccc4n(S(=O)(=O)c4ccccc4)c13)C(=O)N(Cc1ccc(N(C)C)cc1)C2 | . | . | . | -4.0 | . | .
COc1ccc(S(=O)(=O)CC(=O)c2cc3cc(Br)ccc3oc2=O)cc1 | 20.3 | 1.9 | 18.9 | -0.8 | -6.1 | 28.8*
CCC(=O)N1CCc2cc(S(=O)(=O)CCC(=O)NCc3ccc(C)cc3)ccc21 | -4.2 | 7.0 | 3.5 | -0.7 | -1.5 | -3.5
SMILES | Granule exo inh | GASC-1 inh | ALR inh | SMARCA2 activ | beta cell repl | M18AAP inhibitor
COC(=O)c1ccc2nc(C3CCCCC3)c(Cc3cccc(Cl)c3)n2c1 | 2.6 | . | . | -1.5 | . | .
CCOC(=O)CSC1=C(C#N)C(=O)NC2(CCCCC2)S1 | 0.3 | 1.6 | 97.7* | 0.9 | -0.7 | 5.3
COc1ccc(NC2CCN(C3CC(=O)N(c4ccc(F)c(Cl)c4)C3=O)CC2)cc1 (configuration not stated) | 5.2 | -10.7 | 82.3* | 1.4 | -1.9 | -10.6
CCN(CC)CC(=O)Nc1ccc2c(c1)Nc1ccccc1CC2 | 3.4 | 14.5 | 98.9* | -1.2 | -1.8 | -9.0
Oc1ccc(-c2[nH]nc(-c3ccccc3)c2-c2nc3ccccc3[nH]2)cc1 | -2.7 | 6.9 | 84.4* | -1.9 | -3.5 | -2.5
CC(/C=C1\N=C(SCc2ccccc2Cl)SC1=O)=C\c1ccccc1 | -0.3 | 114.9 | 98.8* | -1.9 | 0.4 | 3.0
CN(C)c1ccc(/C(=N\O)c2ccccc2)cc1 | -1.7 | 1.5 | 94.5* | -1.1 | -2.2 | -2.2
COc1ccc(-n2nc3cc(C)c(NC(=O)C(C)C)cc3n2)cc1 | . | -0.9 | . | . | . | 2.7
O=c1cc(-c2ccc(O)c(O)c2)oc2cc(O[C@@H]3O[C@H](CO)[C@@H](O)[C@H](O)[C@H]3O)cc(O)c12 | 3.8 | -5.3 | 99.0* | . | 0.1 | .
c1ccc(CN2CCN(Cc3nnc(-c4ccccc4)o3)CC2)cc1 | -2.4 | -3.7 | 11.5 | 7.9* | 3.9 | 1.2
Cc1ccc(C)c(Sc2ccc(NC(=O)CCl)cc2)c1 | . | 5.0 | 86.2* | -2.4 | -5.8 | 17.6
CC(=O)Nc1ccc(NC(=O)COC(=O)CCc2nc3ccccc3s2)cc1 | 2.2 | -2.1 | -3.7 | -4.1 | -3.6 | -1.1
COc1ccc(C2=NN(c3nc(-c4ccc(CNC(C)=O)cc4)cs3)C(c3ccco3)C2)cc1 (configuration not stated) | 39.9 | 22.0 | 99.0* | 4.0 | -4.9 | -1.6
C=CCN=c1sc(C(=O)OC)cc(=O)n1CC=C | -10.5 | 3.1 | 1.7 | -0.1 | -1.9 | 2.1
C=CCSc1nnc(-c2ccccc2N=Cc2c(C)[nH]n(-c3ccccc3)c2=O)c(=O)[nH]1 | -1.6 | 2.1 | 97.3* | 1.3 | 1.0 | -3.2
Cc1ccc(NC(=O)Cc2nc(-c3c[nH]c(C(=O)N4CCCC4)c3)cs2)c(C)c1 | 6.8 | -0.2 | 98.4* | 1.7 | 2.6 | .
COc1ccc(S[C@]2(C(=O)N3CCOCC3)CC(=O)N(c3ccc(C#N)cc3)[C@@H]2c2ccc(OC)cc2)cc1 | . | . | . | -2.3 | . | .
C/C(N)=C(/C#N)C(=O)COC(=O)CSc1ccc2ccccc2c1 | 0.1 | 5.8 | 32.8 | 3.2 | 1.4 | -0.2
CN1C(=O)[C@@](O)(c2cccn2C)c2cc(Cl)ccc21 | . | . | . | -2.4 | . | .
NS(=O)(=O)c1cccc(NC(=O)COC(=O)CC2Sc3ccccc3NC2=O)c1 (configuration not stated) | 3.3 | 3.1 | -10.1 | -0.7 | -1.9 | .
